The record followed here is PubChem BioAssay (NCATS).

SMILES strings stand for the structures. Inconclusive results are not listed. A call without a number means that no potency is given here. Activity calls are given as the source filed them. Calls follow the shape of the dose curve; as a rule, active = well fitted inhibition curve with a large enough effect; inconclusive = small, poorly fitted or top-dose-only effect; inactive = no such curve, though single readings can be large or run the other way.

The target of the test is RecQ-like DNA helicase BLM (Homo sapiens) (UniProt P54132). Description: qHTS Validation Assay for Inhibitors of Bloom's syndrome helicase (BLM) (AID 2364). To be noted: BLM helicase DNA unwinding, fluorescence, in vitro; series mostly up to 57.1 µM. The method, boiled down: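 BLM 50 nM in 25 mM Tris-HCl pH 8.0, 5 mM NaCl, 2 mM MgCl2, 1 mM DTT, 0.01% Tween-20, 2.5 ug/ml poly(dI-dC); 15 min cpd preinc, RT. Start: 200 nM forked DNA + 2 mM ATP (final). TAMRA read, 2 reads 2 h apart.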
Sequence of RecQ-like DNA helicase BLM (Homo sapiens) (P54132 whole entry, looked up): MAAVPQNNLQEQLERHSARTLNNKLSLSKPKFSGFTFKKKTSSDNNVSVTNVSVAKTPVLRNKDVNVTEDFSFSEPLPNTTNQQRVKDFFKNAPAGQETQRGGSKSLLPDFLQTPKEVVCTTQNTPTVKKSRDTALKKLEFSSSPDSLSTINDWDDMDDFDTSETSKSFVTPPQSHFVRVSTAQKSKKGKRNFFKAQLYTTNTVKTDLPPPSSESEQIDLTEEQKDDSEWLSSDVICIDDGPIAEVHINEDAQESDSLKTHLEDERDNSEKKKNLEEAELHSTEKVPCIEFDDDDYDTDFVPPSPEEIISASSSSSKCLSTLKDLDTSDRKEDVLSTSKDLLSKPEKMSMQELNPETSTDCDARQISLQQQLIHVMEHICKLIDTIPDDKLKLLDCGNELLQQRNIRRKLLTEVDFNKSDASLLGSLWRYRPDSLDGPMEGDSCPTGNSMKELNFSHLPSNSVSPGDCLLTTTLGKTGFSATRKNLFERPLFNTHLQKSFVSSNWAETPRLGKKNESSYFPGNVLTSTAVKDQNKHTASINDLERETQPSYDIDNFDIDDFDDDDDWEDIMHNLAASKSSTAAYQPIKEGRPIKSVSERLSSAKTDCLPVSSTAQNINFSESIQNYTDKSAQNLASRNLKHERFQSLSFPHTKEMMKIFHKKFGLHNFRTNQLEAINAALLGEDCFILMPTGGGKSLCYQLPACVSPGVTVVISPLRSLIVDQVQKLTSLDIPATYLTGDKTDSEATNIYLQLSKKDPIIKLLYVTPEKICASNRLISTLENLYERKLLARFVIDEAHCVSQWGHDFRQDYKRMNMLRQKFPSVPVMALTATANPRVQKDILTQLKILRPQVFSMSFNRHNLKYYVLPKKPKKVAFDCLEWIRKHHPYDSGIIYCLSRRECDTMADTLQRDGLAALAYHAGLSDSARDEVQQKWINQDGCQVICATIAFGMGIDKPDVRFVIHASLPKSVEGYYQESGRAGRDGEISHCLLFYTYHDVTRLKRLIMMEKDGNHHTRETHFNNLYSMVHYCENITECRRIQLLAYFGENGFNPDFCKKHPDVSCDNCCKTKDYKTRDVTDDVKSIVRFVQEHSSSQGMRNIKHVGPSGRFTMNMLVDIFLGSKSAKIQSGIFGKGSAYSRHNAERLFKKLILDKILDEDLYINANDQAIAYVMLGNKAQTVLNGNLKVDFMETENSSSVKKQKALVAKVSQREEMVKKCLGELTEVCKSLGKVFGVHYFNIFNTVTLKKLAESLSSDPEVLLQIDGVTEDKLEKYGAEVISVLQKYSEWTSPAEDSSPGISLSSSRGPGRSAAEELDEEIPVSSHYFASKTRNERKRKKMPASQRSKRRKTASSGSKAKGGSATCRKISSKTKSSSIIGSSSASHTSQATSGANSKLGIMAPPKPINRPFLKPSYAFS
With `COc1ccccc1N1CCN(CCCCNC(=O)c2ccc3ccccc3c2)CC1`, the Potency entry was “inactive”.

As to `COc1ccc(NC(=O)c2ccc(-c3ccc(-c4noc(C)n4)cc3C)cc2)cc1N1CCN(C)CC1`, the Potency result is “inactive”.

As to `COC(=O)C(N)Cc1ccc(Cl)cc1` (configuration not stated), the Potency result was “inactive”.

`Cn1ccnc1`: the Potency entry was “inactive”.

For the compound `Cn1cc(C(F)(F)F)nc1-c1ccc(OCC(O)CNCCOc2ccc(O)c(C(N)=O)c2)cc1` (configuration not stated), the Potency entry is “inactive”.

Take `N[C@@H](CS(=O)O)C(=O)O`: the Potency result was “inactive”.

For the compound `CC(C)NCC(O)COc1ccc(CC(N)=O)cc1` (configuration not stated), the Potency result is “inactive”.

As for `O=C(O)/C=C/c1ccc(O)c(O)c1`, the Potency entry is “inactive”.

With `CCCN(CCc1ccccc1)C1CCc2c(O)cccc2C1` (configuration not stated), the Potency entry is “inactive”.

As for `COc1ccc(-c2ccc(N)[n+](CCCC(=O)O)n2)cc1`, the Potency result is “inactive”.

On to `N[C@H](C(=O)O)[C@H]1C[C@@H]1C(=O)O`, for which the Potency result is “inactive”.

In the case of `N=C(N)c1ccc(OCCCCCOc2ccc(C(=N)N)cc2)cc1` (tested in a mixture with another compound), the Potency entry was “inactive”.

Regarding `CN(C)C(=O)/N=N/C(=O)N(C)C`, the Potency entry was “inactive”.

As to `C=CC[C@H](N)C(=O)O`, the Potency result was “inactive”.

As for `CCCCC[C@H](CC(=O)NO)C(=O)N[C@H](C(=O)N1CCC[C@H]1CO)C(C)C`, the Potency entry is “inactive”.

As to `Cc1ccc([N+](=O)[O-])cc1S(=O)(=O)N(C)C`, the Potency entry is “inactive”.

With `COc1ccc2c(c1)CCC1C2CC[C@@]2(C)C1CC[C@@H]2NCCCCCCN1C(=O)C=CC1=O` (some centres not stated), the Potency entry is “inactive”.

For `CN1C2CCC1CC(OC(c1ccccc1)c1ccccc1)C2` (configuration not stated), the Potency entry is “inactive”.

As for `CC(N)(Cc1ccc(O)cc1)C(=O)O` (configuration not stated), the Potency result was “inactive”.

Take `CCN(c1nc(N)c(C(=O)N=C(N)N)nc1Cl)C(C)C`: the Potency entry was “inactive”.

Take `[Li+]`: the Potency entry was “inactive”.

Consider `NCCC1CCCC(CCN)N1` (configuration not stated), for which the Potency result was “inactive”.
